According to the supplement of paper PMC3898565:
Where “and” joins values, the source holds several entries; their conditions need not be identical. Equal values may be shown once. ± gives the uncertainty stated by the source.

Test system: U87
Experiment: cell viability relative to vehicle control; higher = less growth inhibition (less active)
Conditions: 10 µM; 72 h
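Also: viable cell number estimated from Alamar Blue fluorescence read at 560/90, part of a single-dose primary screen of an FDA-approved drug library.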

Row | Compound | cell viability
1 | CC(=O)OCC(CCn1cnc2cnc(N)nc21)COC(C)=O | 104.2 ± 0.4%
2 | O=C(c1ccccc1)c1ccc2n1CCC2C(=O)O (stereo not given) [Ketorolac Tromethamine] | 101.2 ± 0.98%
3 | NC[C@H]1CC[C@H](C(=O)Oc2ccc(CCC(=O)O)cc2)CC1 | 104.6 ± 0.48%
4 | CCOC(=O)C1=C(C)NC(C)=C(C(=O)OCC)C1c1ccccc1/C=C/C(=O)OC(C)(C)C | 98.85 ± 0.96%
5 | COCCCC/C(=N\OCCN)c1ccc(C(F)(F)F)cc1 [Fluvoxamine] | 106 ± 1.5%
6 | CCS(=O)(=O)CCn1c([N+](=O)[O-])cnc1C | 101 ± 1.7%
7 | C=CCc1ccc(O)c(-c2ccc(O)c(CC=C)c2)c1 | 100.7 ± 1%
8 | CNNCc1ccc(C(=O)NC(C)C)cc1 [Procarbazine] | 104.4 ± 0.86%
9 | COc1cccc2c1C(=O)c1c(O)c3c(c(O)c1C2=O)C[C@@](O)(C(=O)CO)C[C@@H]3O[C@H]1C[C@H](N)[C@H](O)[C@H](C)O1 | 23.5 ± 4%
10 | Cc1nc2n(c(=O)c1CCN1CCC(c3noc4cc(F)ccc34)CC1)CCCC2 | 108 ± 1.7%
11 | COc1cc([C@@H]2c3cc4c(cc3[C@@H](O[C@@H]3O[C@@H]5CO[C@@H](C)O[C@H]5[C@H](O)[C@H]3O)[C@H]3COC(=O)[C@H]23)OCO4)cc(OC)c1O [Etoposide] | 70.5 ± 4.8%
12 | Cc1cccc(C)c1NC(=O)C1CCCCN1C (stereo not given) | 106 ± 0.63%
13 | CCOC(=O)c1ccc(OC(=O)CCCCCNC(=N)N)cc1 [Gabexate] | 98.6 ± 3.2%
14 | CC1(C)S[C@@H]2[C@H](/N=C/N3CCCCCC3)C(=O)N2[C@H]1C(=O)O | 104 ± 2.1%
15 | Cc1c(O)cccc1C(=O)N[C@@H](CSc1ccccc1)[C@H](O)CN1C[C@H]2CCCC[C@H]2C[C@H]1C(=O)NC(C)(C)C | 102.1 ± 1%
16 | Clc1ccc(CO/N=C(\Cn2ccnc2)c2ccc(Cl)cc2Cl)c(Cl)c1 | 103 ± 3.9%
17 | CCN(CC)CC(=O)Nc1c(C)cccc1C | 94.8 ± 2.8%
18 | CN(CCOc1ccc(CC2SC(=O)NC2=O)cc1)c1ccccn1 (stereo not given) | 100% and 110%
19 | C[C@H]1O[C@H](O[C@H]2[C@H](O)[C@@H](O)[C@@H](O[C@H]3[C@H](O)[C@@H](O)C(O)O[C@@H]3CO)O[C@@H]2CO)[C@H](O)[C@@H](O)[C@@H]1N[C@H]1C=C(CO)[C@@H](O)[C@H](O)[C@H]1O (stereo not given in full) | 102.6 ± 0.92%
20 | COC(=O)CCc1ccc(OCC(O)CNC(C)C)cc1 (stereo not given) | 128 ± 3%
21 | CC(C)(C)NCC(O)c1ccc(O)c(CO)c1 (stereo not given) | 98.8 ± 8.3%
22 | C[C@H](CCC(=O)O)[C@H]1CC[C@H]2[C@@H]3C(=O)C[C@@H]4CC(=O)CC[C@]4(C)[C@H]3CC(=O)[C@]12C | 103.4 ± 0.82%
23 | Nc1nnc(-c2cccc(Cl)c2Cl)c(N)n1 | 102 ± 1.2%
24 | COC(=O)C1=C(C)NC(C)=C(C(=O)OC)C1c1ccccc1[N+](=O)[O-] | 105 ± 1.4%
25 | O=C(O)CCc1nc(-c2ccccc2)c(-c2ccccc2)o1 | 129 ± 2.2%
